High-throughput results as filed in PubChem BioAssay.
In the library only some 22% were active in any assay of this set; here they are far more common.
CYP2C9 activ = CYP2C9 (human) activation | recombinant CYP2C9, luciferin-H conversion, luminescence; active compounds read high; factor 1 = untreated enzyme, 0 = blocked | activation factor at 5 µM | 96,000 tested, 1.4% active | AID 1024;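 active = activation factor of 2 or more for CYP2C9 at a 5 µM dose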;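 also: 0 = sulfaphenazole-blocked wells and 1 = vehicle-only wells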
Target sequence (P11712 whole entry, looked up): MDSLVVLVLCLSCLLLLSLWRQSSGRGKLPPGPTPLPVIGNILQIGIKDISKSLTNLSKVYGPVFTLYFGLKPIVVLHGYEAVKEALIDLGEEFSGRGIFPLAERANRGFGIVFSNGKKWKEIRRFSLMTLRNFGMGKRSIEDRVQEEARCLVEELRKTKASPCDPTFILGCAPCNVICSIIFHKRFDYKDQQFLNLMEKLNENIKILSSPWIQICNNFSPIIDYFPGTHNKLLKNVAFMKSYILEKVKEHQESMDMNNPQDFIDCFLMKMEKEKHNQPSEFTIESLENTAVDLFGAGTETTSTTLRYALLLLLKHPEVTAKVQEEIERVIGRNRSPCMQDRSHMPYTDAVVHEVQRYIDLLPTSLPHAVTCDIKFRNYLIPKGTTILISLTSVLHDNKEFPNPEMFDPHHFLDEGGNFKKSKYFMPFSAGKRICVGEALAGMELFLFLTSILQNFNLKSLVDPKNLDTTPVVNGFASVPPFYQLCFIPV
CYP2C19 activ = cytochrome P450 2C19 (human) activation; P33261; recombinant CYP2C19, luciferin-H EGE luminescence; active compounds read high; 0 = fully inhibited enzyme, 1 = untreated enzyme; activation factor at 5 µM; 96,000 tested, under 10 active; AID 1025;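 active = activation factor of at least 2 at 5 µM in the primary screen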;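 also: 0 = wells with 2.5 mM tranylcypromine and 1 = vehicle-only wells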
CYP2C9 inhib = inhibitors of human CYP2C9; P11712; inhibition, % at 5 µM; 96,000 tested, 20% active; CYP2C9 Supersomes, luciferin-H conversion, luminescence;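 active = blocking of liver enzyme CYP2C9 beyond about 50% at 5 µM, limit read from the data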
CYP2C19 inhib = human CYP2C19 inhibition | P33261 | CYP2C19 Supersomes, luciferin-H EGE luminescence, 30 min | inhibition, % at 5 µM | 96,000 tested, 21% active | AID 778;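 active = CYP2C19 inhibition above a set limit at 5 µM in the primary screen, cut at about 50% in these data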;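 also: plate controls were negative control wells for no effect and 2.5 mM tranylcypromine positive control for full effect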
Measles CPE = protection of cells from measles virus; AID 841; 140,000 tested, 1.5% active; protection (pct of control), % at 4 µM; Measles virus-infected cells, CPE protection, absorbance; in the data active = protection mostly above about 24%, no sharp cut-off; inactive = mostly below about 26%
An asterisk follows results filed as active; . = no result shown.

SMILES	CYP2C9 activ	CYP2C19 activ	CYP2C9 inhib	CYP2C19 inhib	Measles CPE
COCCn1c(Cc2ccccc2)nnc1SCC(=O)NC(C)C	1.2	1	-16	0	28
CCOC(=O)C(=O)/C(=C\N(C)C)c1onc(-c2ccccc2Cl)c1C(=O)OC	0.3	0.6	67*	44	22
NC1(N)OC(CN2C(=O)c3ccccc3C2=O)CS1 (centres undefined)	0.9	0.5	12	52*	3
O=C1CN(c2nc(-c3ccccc3)c3cc(Cl)ccc3n2)c2ccccc2N1	.	.	.	.	40*
C=CCn1c(SCC(=O)Nc2sccc2C(N)=O)nc2ccc(Cl)cc2c1=O	0.8	1	18	-2	8
O=C(NCCCN1CCc2ccccc2C1)C1CCN(S(=O)(=O)N2CCCC2)CC1	0.9	0.9	10	12	18
COCc1nc2ccccc2n1Cc1ccc(Br)cc1	0.1	0	90*	100*	5
COc1ccc(C(C(=O)Nc2ccc(F)cc2)N(C(=O)Cn2nnc3ccccc32)C2CC2)cc1 (centres undefined)	0.7	0.8	29	23	2
Cc1cc(=O)[nH]c2n[nH]c(-c3ccccc3)c12	1.1	0.2	-15	78*	2
COc1ccccc1-c1noc(-c2ccccc2C(=O)Nc2cccnc2)n1	0.9	0.9	14	11	2
Cc1ccccc1-n1c(SCC(=O)c2c(N)n(C)c(=O)n(C)c2=O)nc2sc3c(c2c1=O)CCCC3	.	.	.	.	23
CC(C)Cn1cnc2c1c(=O)n(CC(=O)Nc1ccc3c(c1)OCO3)c(=O)n2Cc1ccccc1	1.1	1	-12	-1	5
COc1cccc(OC)c1-c1nn2c(-c3ccccc3Cl)nnc2s1	0.8	0.2	19	82*	5
CCN(Cc1ccccc1)C(=O)CCc1nc(-c2ccc(C)cc2)no1	0.1	0.2	88*	81*	9
O=C(O)c1nc(N2CCOCC2)nc(N2CCOCC2)n1	.	.	.	.	4
COc1ccc(C2C(C#N)=C(/N=C/N3CCN(C)CC3)OC3=C2C(=O)CC(C)(C)C3)cc1 (centres undefined)	0.5	0.5	53*	51*	3
CN(CCC(=O)Nc1ccc2c(c1)OCO2)Cc1ccccc1	0.5	0.7	52*	32	5
Cc1cccc(N2CCN(C(=S)NCc3ccco3)CC2)c1C	.	.	.	.	0
Cc1cc(C(=O)CSc2n[nH]c(N)n2)c(C)n1-c1cccc(F)c1	0.5	0.1	52*	90*	14
Cc1cc(Cl)ccc1OCC(=O)N1CC(C)CC(C)C1 (centres undefined)	0.5	0	48	98*	6
CN(C)CCCNC(=O)CCC1CCCCC1	1.2	1.1	-17	-14	8
CCN(CC(=O)NCc1ccc(F)cc1)C(=O)COc1ccc2ccccc2c1	.	.	.	.	6
Cn1ccnc1SCC(=O)Nc1ccc2nc(SCC(=O)NC3CC3)sc2c1	0.4	0.8	62*	19	13
Cc1cc(C)n2c(SCc3ccc(Cl)cc3Cl)nnc2n1	1.6	0.3	-56	70*	7
CC1(C)OC(=O)C(=NNc2ccc(Br)cc2)C(=O)O1	.	.	.	.	6
SMILES	CYP2C9 activ	CYP2C19 activ	CYP2C9 inhib	CYP2C19 inhib	Measles CPE
Cc1ccc(NC(=O)c2sccc2SCc2cccc(C(F)(F)F)c2)cc1	0.3	0.3	74*	69*	14
CCN(c1cccc(C(F)(F)F)c1)S(=O)(=O)c1ccc2c(c1)CCN2C(C)=O	0.7	0.4	28	61*	6
COc1ccc(C)cc1S(=O)(=O)N1CCN(S(=O)(=O)c2cc(C)ccc2OC)C(C)C1 (centres undefined)	0	0	99*	100*	9
COc1ccccc1NC(=O)COc1ccc(/C=N/NC(=O)CSCc2cc(C)cc(C)c2)cc1	.	.	.	.	20
O=C(C1CCC(CNS(=O)(=O)c2cccc3cccnc23)CC1)N1CCc2ccccc21 (centres undefined)	0.9	0.2	12	80*	6
CC(=O)NCCn1c(SCC(=O)NCC2CCCO2)nc2ccccc2c1=O (centres undefined)	.	.	.	.	52*
CN(C)c1nc2c(c(=O)n(C)c(=O)n2C)n1Cc1ccccc1	1.1	0.6	-8	43	30
Cc1cc(N2CCC(C(N)=O)CC2)nc(-c2ccccc2)n1	0.5	1.1	53*	-6	1
COc1ccccc1-c1nnc(NC(=O)OCC(C)C)s1	2.4*	0.8	-144	19	22
CC(=O)C1=C(C)NC(SCSc2ccccc2)=C(C#N)C1c1cccnc1 (centres undefined)	0.3	0.2	66*	83*	3
CCOC(=O)c1c(NS(=O)(=O)Cc2ccccc2)sc2c1CCCC2	0	0	95*	99*	6
c1ccc(-c2oc3ncnc(NCCN4CCOCC4)c3c2-c2ccccc2)cc1	0	0.2	98*	83*	12
COc1ccc(-c2c(C)n([O-])c(C)c(C)[n+]2=O)cc1OC	1.1	1	-7	0	14
COC(=O)c1ccc2c(c1)C(C)(C)C(/C=C/c1ccc(O)cc1)=[N+]2C	0	0.1	99*	95*	-2
C=CCn1c(SCC(=O)Nc2ccccc2OC)nnc1-c1ccccn1	.	.	.	.	20
CC(C)Oc1ccc(N2CC(C(=O)Nc3ccc(N4CCOCC4)cc3)CC2=O)cc1 (centres undefined)	.	.	.	.	22
CC(C)(C)C(=O)OCCNc1nc(-c2ccccc2)nc2ccccc12	.	.	.	.	22
CC(C)(C)C(=O)/C=C(N)/C=C/c1ccccc1	0.8	0.7	16	28	4
CCOCCCNc1ncnc2c1[nH]c1ccccc12	0.6	0.4	39	60*	7
Cc1ccc(CS(=O)(=O)CCC(=O)NCCN2CCCC2)cc1	0.8	1.1	16	-6	18
O=C(Cc1coc2ccc3ccccc3c12)N1CCc2ccccc21	1.6	1	-57	1	9
COc1ccc(NS(=O)(=O)c2ccc(OC)c(OC)c2)cc1OC	.	.	.	.	8
COc1ccccc1NC(=O)CSc1nc2ncccc2[nH]1	0.5	0.7	47	25	9
CCCOc1ccc(CC(=O)NCC2(c3ccccc3)CCOCC2)cc1OC	0.7	0.7	32	28	22
Cc1oc(-c2cccc(Cl)c2)nc1CN1CCCC(C(=O)NCc2ccco2)C1 (centres undefined)	0.8	0.9	18	15	5
SMILES	CYP2C9 activ	CYP2C19 activ	CYP2C9 inhib	CYP2C19 inhib	Measles CPE
O=C(OC1CCc2ccccc2C1=O)c1ccccc1O (centres undefined)	0.1	0.2	90*	82*	1
CCCCn1nnnc1SCC(=O)N1CCCC1	1.1	1	-9	1	40
Cc1cc(=O)oc2cc(OCC3CC(c4ccccc4)=NO3)ccc12 (centres undefined)	0.5	0.6	51*	43	8
N#CCCN1CCn2c1nc1ccccc12	1.2	0.9	-22	12	-1
CN(CCc1ccccn1)Cc1ccc(Cl)cc1Cl	1	0.3	2	68*	9
CC(Sc1nc2c(c(=O)n(C)c(=O)n2C)n1Cc1cc2c(cc1Cl)OCO2)C(=O)O (centres undefined)	0.8	1.1	25	-9	53*
O=C(Nc1ccccc1N1CCOCC1)C1CCN(S(=O)(=O)c2cccc(C(F)(F)F)c2)CC1	.	.	.	.	2
COc1ccc(CC(=O)NC(=S)Nc2ccc(S(=O)(=O)NC(C)(C)C)cc2)cc1	0.6	0.8	43	16	8
CCCCCCn1c(N(CC)CC)nc2c1c(=O)[nH]c(=O)n2C	0.9	0.8	9	19	11
Cc1sc2ncnc(Sc3nnc4sc5ccccc5n34)c2c1C	.	.	.	.	6
